Screening results: PubChem BioAssay, National Center for Advancing Translational Sciences (NCATS)
The sample as a whole holds a higher share of hits than the screen did.
HT1080-NT tox: kills 2HG-producing HT-1080-NT fibrosarcoma cells. HT-1080-NT fibrosarcoma viability, CellTiter-Glo ATP luminescence, 48 h. Potency, µM (highest dose often 46.1 µM), inactives show top-dose activity, negative = less viability, usual class: cytotoxic. 360,000 tested, 1.6% active;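 further: NT is the 2HG producing partner of a matched IDH1 knockdown line; potency means the concentration at half of the fitted maximal effect; 0% = DMSO-treated cells and -100% = media-only wells without cells; nearly all actives have a fitted effect of over 55% in size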
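Luminescent CellTiter-Glo readout after 48 hours of compound exposure at 37 degrees C defined viability of HT-1080-NT cells. Activity was normalized to DMSO wells and cell-free media wells; concentration-response curves were fitted and assigned curve classes.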
ALOX12 inh: ALOX12 (human) lipoxygenase inhibition. P18054. purified 12hLO, xylenol orange hydroperoxide absorbance. Potency, µM (doses to about 108 µM), without a hit: top-dose activity change, negative = inhibition, most hits filed as inhibitors. 580,000 tested, 1.1% active. AID 1671190; further: potency means the concentration at half of the fitted maximal effect
Target sequence (P18054 whole entry, looked up): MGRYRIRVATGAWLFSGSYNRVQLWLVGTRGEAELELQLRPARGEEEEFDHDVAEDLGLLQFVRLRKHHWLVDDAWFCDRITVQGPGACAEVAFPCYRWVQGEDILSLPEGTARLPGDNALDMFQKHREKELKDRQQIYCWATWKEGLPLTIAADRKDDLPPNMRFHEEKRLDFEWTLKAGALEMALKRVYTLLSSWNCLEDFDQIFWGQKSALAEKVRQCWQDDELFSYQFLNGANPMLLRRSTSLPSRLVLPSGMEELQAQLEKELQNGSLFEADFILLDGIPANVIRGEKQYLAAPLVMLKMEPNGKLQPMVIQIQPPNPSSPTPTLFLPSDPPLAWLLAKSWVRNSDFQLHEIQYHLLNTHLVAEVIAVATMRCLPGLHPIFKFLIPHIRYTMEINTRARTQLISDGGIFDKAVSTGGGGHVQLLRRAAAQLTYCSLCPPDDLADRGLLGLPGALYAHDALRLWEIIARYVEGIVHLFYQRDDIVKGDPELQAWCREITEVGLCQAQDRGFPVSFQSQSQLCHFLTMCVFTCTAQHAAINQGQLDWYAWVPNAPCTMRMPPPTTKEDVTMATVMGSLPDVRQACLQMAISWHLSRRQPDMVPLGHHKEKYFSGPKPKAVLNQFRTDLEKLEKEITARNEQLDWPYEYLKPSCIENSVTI
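Purified human 12hLO at 150 nM in 25 mM Hepes, 0.01% Triton X-100, pH 7.0, preincubated 15 min at room temperature with compound. Reaction started with 40 uM arachidonic acid, 30 min at room temperature. Hydroperoxide measured by Fe-xylenol orange, 573/405 nm absorbance ratio.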
DT40 TDP1 CPT: DT40-hTDP1 cell growth loss with CPT; chicken DT40 Tdp1-/-;hTDP1 cells + 20 nM CPT, ATP luminescence, 48 h; Potency, µM (titrated, usually from 46.2 µM), without a hit: at the highest dose activity change, negative = growth inhibition, most hits filed as inhibitors; 420,000 tested, 12% active; AID 686979; further: potency means the concentration at half of the fitted maximal effect; nearly all actives have a fitted effect of over 55% in size
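Chicken DT40 Tdp1-/- cells stably complemented with human TDP1 were seeded at 400 cells/well in medium containing 20 nM camptothecin, exposed to pin-transferred compounds, and grown at 37 °C for at least 48 hr. Viability was read as ATP luminescence.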
TDP1 cell noCPT: qHTS for Inhibitors of human tyrosyl-DNA phosphodiesterase 1 (TDP1): qHTS in cells in absence of CPT; 420,000 tested, 15% active; DT40 Tdp1-/- hTDP1 cells, no CPT, ATP luminescence, 48 h; Potency, µM (top dose mostly 46.2 µM), inactives show at the top dose activity change, negative = growth inhibition, actives largely listed as inhibitors; further: potency means the concentration at half of the fitted maximal effect; nearly all actives have a fitted effect of over 55% in size
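Stably hTDP1-transfected Tdp1-null chicken DT40 cells were treated with library compounds minus camptothecin and grown for at least 48 hr at 37 °C, after which cellular ATP was quantified by luminescence.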
IL-1B inflam inh: inflammasome signaling inhibition, IL-1 beta readout; THP-1 LPS/ATP IL-1B secretion, AlphaLISA, 16 h; hits give low values; activity change, % at 57.5 µM; 360,000 tested, 4.7% active; AID 743279; in the data active means activity change below about -50%; inconclusive means mostly about -30% to -49%
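Secreted IL-1B measured by AlphaLISA bead assay after 16 h compound exposure of THP-1 cells; compounds (final up to 57.5 uM) added 1 h before LPS (250 ng/mL) and ATP (1.25 mM) stimulation; lower signal means less secretion.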
HT1080 IDH1KD tx: kills HT-1080 cells with IDH1 knockdown. 360,000 tested, 2% active. AID 686971. Potency, µM (doses to about 46.1 µM), inactives show top-dose activity, negative = toxicity, hits mostly cytotoxic. HT-1080 IDH1 knockdown viability, ATP luminescence, 48 h;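 further: potency means the concentration at half of the fitted maximal effect; 0% = DMSO wells and -100% = cell-free medium wells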
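% activity derives from luminescence (CellTiter-Glo), normalised to DMSO and no-cell wells. HT-1080-IDH1KD cells, 750/well, had 48 h compound exposure at 37 °C.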
Active calls of the source: *; ? = inconclusive; / = no result given; [ ] = another dose, or the depositor's remark. Unless noted, the call rests on the fitted dose curve; in most records, active means well fitted curve in the direction sought with a large enough effect; inconclusive means small, poorly fitted or top-dose-only effect, or another doubt; inactive means no such curve, though single readings can be large; an effect the other way counts as inactive or inconclusive. Unless noted, on the % scale 0 is the no-effect control and ±100 the full control effect.

SMILES	HT1080-NT tox	ALOX12 inh	DT40 TDP1 CPT	TDP1 cell noCPT	IL-1B inflam inh	HT1080 IDH1KD tx
COc1ccc(C=NNC(=S)NN=Cc2ccc(OC)c(OC)c2)cc1OC	-20%	?	7.3µM*	12µM*	-17	-17%
CCSC(=S)Nc1c(C)n(C)n(-c2ccccc2)c1=O	-3%	3%	-28%	-24%	-20	-6%
Cc1ccc(N=Nc2c(C)[nH]n(C(N)=S)c2=O)cc1C	-2%	-16%	1.8µM*	1.6µM*	10	1%
O=C(Nc1ccc(Cl)c([N+](=O)[O-])c1)C(Sc1ccccc1)c1ccccc1 (stereo unspecified)	?	-20%	?	?	-83*	21µM*
NN1C(=O)/C(=C2/Sc3ccccc3N2CCCS(=O)(=O)O)SC1=S	-2%	14µM*	4%	-9%	-2	3%
CC(C)c1ccc(Nc2c([N+](=O)[O-])c(=O)n(C)c3ccccc23)cc1	-19%	1%	1%	?	-66*	-13%
C[C@@H](O)CNC(=O)c1nc(-c2ccc(COc3ccc4c(c3)OCO4)cc2)no1	/	-8%	/	/	/	/
COc1ccccc1-c1nn2c(-c3ccco3)nnc2s1	-3%	-4%	?	18µM*	-27	-17%
CN1C(=O)[C@@]2(O[C@H]3[C@H]4C=C[C@@H]([C@H]5C(=O)N(Cc6ccccc6)C(=O)[C@@H]45)N3C3=C2C(=O)CC3)c2ccccc21	/	6%	/	/	/	/
CCOc1ccc(NC(=O)CSc2nc3ccccc3nc2N2CCC(C)CC2)cc1	/	54%	/	/	/	/
CCN(C(=O)c1cc2c(s1)CCC2)C1CC1	/	49%	/	/	/	/
COc1cccc(CNC(=O)c2cc(C)nc3ccc(C)cc23)c1	/	-25%	/	/	/	/
Cn1c(CNc2nc3ccccc3n2CCN2CCCCC2)nc2ccccc21	-1%	0%	-24%	?	-8	-8%
CC(C)CC(N)c1csc(Nc2cc(Oc3ccccc3)ncn2)n1 (stereo unspecified)	21µM*	?	23µM*	21µM*	0	-24%
O=C1c2[nH]nc(-c3ccccc3O)c2C(c2ccc(F)cc2)N1Cc1ccco1 (stereo unspecified)	?	-26%	18µM*	16µM*	-20	?
COc1ccc(Nc2ccnc(N3CC4CCC(C3)N4CC(F)(F)F)n2)cc1	/	5%[6.33 µM]	/	/	/	/
O=C(CC1SC(=O)NC1=O)Nc1ccc(Cl)cc1 (stereo unspecified)	-4%	-12%	3.3µM*	9.2µM*	1	-10%
Cc1ccc(Cl)cc1NC(=O)C(C)n1nnc2sc3c(c2c1=O)CCCC3 (stereo unspecified)	/	-23%	26µM*	16µM*	/	/
Cc1ccc([N+](=O)[O-])cc1NC(=O)Nc1cccc(F)c1	-5%	-6%	4.6µM*	9.2µM*	-18	-12%
COc1cc(OC)cc(C(=O)NCC(=O)Nc2ccc(C)c(Cl)c2)c1	-3%	0%	29%	-10%	-7	2%
CSCCC(NS(=O)(=O)c1ccc2c(c1)OCCO2)C(=O)N(C)Cc1ccc(F)cc1 (stereo unspecified)	-1%	-17%	23µM*	13µM*	-1	-6%
CC(C)C1C(=O)N(Cc2cn(CCC3OCCCO3)nn2)CCS(=O)(=O)N1Cc1ccc(-c2cccc(CO)c2)cc1 (stereo unspecified)	3%	-29%	-24%	?	-15	4%
COc1ccc(OC)c(NC(=O)CCc2nnc3ccc(N4CCC(C)CC4)nn23)c1	0%	-5%	-30%	?	-50*	0%
